Drawing on PubChem BioAssay AID1508600 (Functional Genomics Laboratory (NCATS/FGL), 2020), this text covers z-score for 30 sequences.

Among all 53,000 sequences or so, about 3,700 (7%) were called active. The sample as a whole holds a higher share of actives than the screen did. Unmarked numbers belong to inactive results.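 The calls were made as follows: active = gene knockdowns whose robust z-score for IL-1 alpha signal is at least 2 or at most -2, so actives lie on both sides; inactive = the rest.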

The nature of the assay: Components of the Cytosolic LPS Sensing Pathway: Gene Identification via Genome-wide siRNA Screen.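 Also: robust z of the log signal after scaling to non-targeting control siRNA wells of the plate.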 The settings on record: RAW264.7 macrophages, IL-1a HTRF, actives lie on both sides, screened at 100 nM (by protocol), cells primed 5 h with Pam3CSK4 first. The procedure, abridged: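 Read-out: IL-1a HTRF on supernatant, divided by plate negative-control median ×100, log-transformed and converted to robust z-score. Cells were RAW264.7 given 100 nM siRNA, Pam3CSK4-primed 5 hours, then LipidA-transfected 24 hour.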
For the sequence GCUCACACUCUUCAUUAUCTT against Olfr1408, the z-score was -2.91 (active).
As for GCGUGAGAGAUACCGCCAUTT against Gnai2, the z-score was -0.847.
On to GGCUCAUCGAGAUUAACCCTT against Carns1, for which the z-score is 0.195.
In the case of GGAGAUUGAUGAGCAUGCCTT against Rab40b, the z-score is -2.15 (active).
Then CGAUGCUGAUGUAUCAAAGTT against Phkb, with 1.48.
In the case of GGCGAAGGGCAAGAAUAAATT against Hes1 it was 2.16 (active); in that of GCAAUUACCAGUAUGCUACTT against Tbx19, 0.914; in that of CGCAGAGAAGGACUAUCUUTT against Ush1c, -1.58.
For GGAAUGUCAAUCUUGAGAGTT against Asprv1, the z-score was -0.812.
In the case of GGAGCAUAUACAACUCAGCTT against Dis3l it was 0.1.
Then GCAACUUGGCUACAAUUACTT against Dct, with 0.987; and “GCAGUGUAUAGGUGUACAATT against Krt2”, with 3 (active).
For GCGAGUCUAUGUGUUCCCUTT against Cox4i2, the z-score was 0.187.
In the case of GGAAAAAGAUGCGACAAUGTT against A930012O16Rik it was -1.01; in that of CCGAAAAUGGUAAAUAACUTT against Rnf17, 0.111.
Then GCACUUUGGCAUAUUUUCATT against Slc6a15, with -0.391.
In the case of CCAUAAACUAUGAGUUUUGTT against Elovl7 it was 2.4 (active); in that of CCCUAAAACCAAAUGUACATT against Tet2, 1.7.
As to GGCCAGAACCACCAAAGAATT against Zc2hc1a, the z-score was -0.753.
Then GGAGAUGGCCACCUAUUUGTT against Csnk1g2, with -0.325.
On to CCAGGAGGAUACAAUCCCUTT against Rgs3, for which the z-score was -3.38 (active).
Then GCCUAUUGUAAAUACAGGUTT against Bdnf, with 0.6; and GGACAUCUCCUUGAUCUUGTT against Slc1a5, with -0.95.
Then GGUCUGAUACCUCAUUCCATT against Il22ra2, with -1.21.
As for GCCUCCUAUCCUGGGAAGATT against Prss3, the z-score is 2.54 (active).
GGAAACAACUUUCUAUAACTT against Vmn1r195: the z-score is -0.487.
In the case of GGAUGAGAUCAACUUCCUCTT against Krt7 it was -0.6; in that of CCAUUACUUCUGUGACCUCTT against Olfr32, -0.289.
As to GGACAAGAGGUACACAAACTT against Eif3d, the z-score was 2.83 (active).
In the case of GGGAUCCCGCAAAAUCAGATT against Osm it was 0.63.
